{
  "source": "PubChem BioAssay (NCATS)",
  "note": "Calls of active or inactive are those of the source. Calls follow the shape of the full dose curve.",
  "data": [
    {"target": "Tumor susceptibility gene 101 protein (Homo sapiens) (UniProt Q99816)", "sequence (Q99816 whole entry, looked up)": "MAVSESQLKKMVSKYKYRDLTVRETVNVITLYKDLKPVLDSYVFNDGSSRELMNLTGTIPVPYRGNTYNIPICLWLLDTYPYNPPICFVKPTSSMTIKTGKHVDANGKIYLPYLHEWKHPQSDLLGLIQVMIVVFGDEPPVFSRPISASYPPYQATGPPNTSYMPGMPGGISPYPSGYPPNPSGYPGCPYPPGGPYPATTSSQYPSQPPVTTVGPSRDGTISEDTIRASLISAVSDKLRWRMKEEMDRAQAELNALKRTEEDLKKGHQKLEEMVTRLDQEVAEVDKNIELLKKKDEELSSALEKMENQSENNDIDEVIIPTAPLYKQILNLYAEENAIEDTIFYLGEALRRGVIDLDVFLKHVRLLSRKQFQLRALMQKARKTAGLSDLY", "experiment": "qHTS Validation Assay for Iinhibitors of HIV-1 Budding by Blocking the Interaction of PTAP/TSG101 (AID 485342)", "details": "TSG101-PTAP binding, fluorescence polarization, 4-point titration; series mostly up to 115 µM", "description": "NIH Molecular Libraries Probe Production Network [MLPCN]\nNIH Chemical Genomics Center [NCGC]\nPI Name: Dr. Eric Freed, NCI\nStages of the HIV-1 replication cycle, specifically virus assembly and release, provide underexploited targets for the development of novel antiviral inhibitors. The late stages of HIV-1 replication are mediated by the Gag precursor protein, Pr55Gag. Expression of Pr55Gag is both necessary and sufficient for the production of virus-like particles from Gag-expressing cells. The Gag protein hijacks key host proteins involved in endocytic machinery of the host cell to promote endosomal processing and viral budding. The budding process requires a direct interaction between a […] (PTAP) motif in the p6 domain of Gag and the cellular endosomal sorting protein known as Tsg101. In this way, the Gag PTAP motif promotes the host cells to recruit viral particles to the plasma membrane where the new viral particles are released, effectively turning the host cells into viral factories. A fluorescence anisotropy assay has been developed to quantitatively measure the PTAP-Tsg101 interaction which can be used to screen for inhibitors of this interaction.\nNCGC Assay Protocol Summary:\nTwo uL of the Tsg101 binding domain in buffer (10 mM HEPES pH 7.5; 0.15 M NaCl, 0.01% Tween 20; 3 mM EDTA;0.1 mM TCEP) was dispensed into Greiner black MB 1536-well plates (final concentration 10 uM). Then, 23 nL of compounds or DMSO were delivered to each well using a pin tool. Finally, 2 uL of a FITC-labeled peptide containing the PTAP motif (1) in the same buffer was dispensed (50 nM final concentration) and the binding was allowed to proceed for 20 min. at r.t. Fluorescent polarization was determined using FITC excitation and polarized emission filters on a Perkin Elmer Viewlux.\nKeywords: Tsg101, PTAP, Gag, HIV, fluorescent polarization, MLSMR, MLPCN, NIH Roadmap, qHTS, NCGC", "values": [
      {"compound": "NC(N)=NC(N)=Nc1cccc(Cl)c1", "outcome": "inactive"},
      {"compound": "OCC1NCC(O)C(O)C1O", "note": "(stereo not given)", "outcome": "inactive"},
      {"compound": "O=C(O)/C(=C/c1c(C(=O)O)[nH]c2cc(Cl)cc(Cl)c12)c1ccccc1", "outcome": "inactive"},
      {"compound": "CC(=O)NNC(=O)N1Cc2ccccc2Oc2ccc(Cl)cc21", "outcome": "inactive"},
      {"compound": "COc1cc(C(O)C(=O)O)ccc1O", "note": "(stereo not given)", "outcome": "inactive"},
      {"compound": "N#Cc1cc2nc(O)c(O)nc2cc1[N+](=O)[O-]", "outcome": "inactive"},
      {"compound": "CC1=C(/C=C/C(C)=C/C=C/C(C)=C\\C(=O)O)C(C)(C)CCC1", "outcome": "inactive"},
      {"compound": "COC1(C2=NCCN2)COc2ccccc2O1", "note": "(stereo not given)", "outcome": "inactive"},
      {"compound": "O=C(N[C@@H](Cc1ccccc1)C(=O)CCl)OCc1ccccc1", "outcome": "inactive"},
      {"compound": "CC(C)C[C@H](NC(=O)[C@H](O)[C@H](N)Cc1ccccc1)C(=O)O", "outcome": "inactive"},
      {"compound": "CC(C)(CO)Cc1cc(C(C)(C)C)c(O)c(C(C)(C)C)c1", "outcome": "inactive"},
      {"compound": "CCCCCCCCCCC(C)(C)C(=O)Nc1c(OC)cc(OC)cc1OC", "outcome": "inactive"},
      {"compound": "Cc1nc(N=Nc2ccc(C(=O)O)cc2)c(COP(=O)(O)O)c(C=O)c1O", "outcome": "inactive"},
      {"compound": "c1ccc2c(c1)CCC[C@H]2Nc1nc2ccccc2[nH]1", "outcome": "inactive"},
      {"compound": "O=c1onc2n1-c1cc(Br)ccc1OC2", "outcome": "inactive"},
      {"compound": "Nn1nnc2ccccc21", "outcome": "inactive"},
      {"compound": "OC[C@H]1NC[C@@H](O)[C@@H]1O", "outcome": "inactive"},
      {"compound": "NCCCCN", "outcome": "inactive"},
      {"compound": "Cn1c(=O)c2c(nc(/C=C/c3cccc(Cl)c3)n2C)n(C)c1=O", "outcome": "inactive"},
      {"compound": "Nc1ncnc2c1c(-c1ccc(Oc3ccccc3)cc1)cn2C1CCCC1", "outcome": "inactive"},
      {"compound": "O=c1[nH]c2ccccc2c2ccccc12", "outcome": "inactive"},
      {"compound": "NC(C(=O)N[C@@H]1C(=O)N2C(C(=O)O)=C(Cl)CS[C@H]12)c1ccccc1", "note": "(stereo not given in full)", "outcome": "inactive"},
      {"compound": "CC#CCOC(=O)c1c(C)nc2sc3c(c2c1N)CCC(O)C3", "note": "(stereo not given)", "outcome": "inactive"},
      {"compound": "O=C(O)C1CCNCC1", "outcome": "inactive"},
      {"compound": "C[C@@]1(C2CCCC2)Cc2cc(OCC(=O)O)c(Cl)c(Cl)c2C1=O", "outcome": "inactive"},
      {"compound": "N=C(N)SCCN", "outcome": "inactive"},
      {"compound": "O=C(O)C1=CCNCC1", "outcome": "inactive"},
      {"compound": "Cc1cccc(C2CN(C)CCc3c2cc(O)c(O)c3Cl)c1", "note": "(stereo not given)", "outcome": "inactive"},
      {"compound": "COc1cc([C@@H]2c3cc4c(cc3[C@H](O)C3COC(=O)[C@@H]32)OCO4)cc(OC)c1OC", "note": "(stereo not given in full)", "outcome": "inactive"},
      {"compound": "C=C1C(=O)O[C@@H]2[C@H]3O[C@]3(C)CCC=C(C)CC[C@@H]12", "outcome": "inactive"},
      {"compound": "CCCOC(=O)c1c(-c2ccccc2)nc(CC)c(C(=O)SCC)c1CCC", "outcome": "inactive"},
      {"compound": "O=c1cc(-c2ccccc2F)[nH]c2cc3c(cc12)OCO3", "outcome": "inactive"},
      {"compound": "CNc1cc(NS(=O)(=O)c2ccc(N)cc2)nc(NC)n1", "outcome": "inactive"},
      {"compound": "CCN(c1nc(N)c(C(=O)N=C(N)N)nc1Cl)C(C)C", "outcome": "inactive"},
      {"compound": "NC(N)=NC(N)=Nc1ccccc1", "outcome": "inactive"},
      {"compound": "CC1CCN=C(N)S1", "note": "(stereo not given)", "outcome": "inactive"},
      {"compound": "COc1ccc(CCn2nnnc2C2(c3ccc(C)cc3)CC2)cc1", "outcome": "inactive"},
      {"compound": "CCOC(=O)C12CC1/C(=N/O)c1ccccc1O2", "note": "(stereo not given)", "outcome": "inactive"},
      {"compound": "CC(N)=NCCCC[C@@H](N)C(=O)O", "outcome": "inactive"},
      {"compound": "CCCCC[C@H](CC(=O)NO)C(=O)N[C@H](C(=O)N1CCC[C@H]1CO)C(C)C", "outcome": "inactive"}
    ]}
  ]
}
